# A selection: hits, their analogues and other compounds. The true share with any hit is near 12%.
# G9a block: G9a (human) methyltransferase inhibition; Q96KQ7; G9a H3K9 monomethylation, AlphaScreen, 2 h; Potency, µM (series often up to 102 µM), without a hit: at the top dose activity, negative = inhibition, hits mostly inhibitors; actives 8.8% (n = 350,000); AID 504332; further: on the % scale 0 is the no-effect control and ±100 the full control effect; nearly all actives have a fitted effect of over 75% in size
#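 Enzyme 20 nM + cpd, 15 min RT; add b-H3K9 pep 500 nM / SAM 20 uM; 2 h RT; anti-H3K9me1 Ab 0.5 ug/mL + SA donor / anti-rabbit acceptor beads 20 ug/mL each, 10 min; AlphaScreen read.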
# BAZ2B inh: BAZ2B (human) inhibition | actives 4.4% (n = 360,000) | Potency, µM (top dose mostly 114 µM), for inactives: at the highest dose activity change, negative = inhibition, actives largely listed as inhibitors | AlphaScreen BAZ2B-H3K14Ac peptide displacement | AID 504333; further: on the % scale 0 is the no-effect control and ±100 the full control effect; nearly all actives have a fitted effect of over 60% in size
#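 Multi-concentration screen (max 110 uM) measuring displacement of acetylated histone H3 peptide from BAZ2B by AlphaScreen, using 50 nM protein, 50 nM peptide and 10 ug/mL streptavidin donor plus Ni-chelate acceptor beads.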
# Sfp PPTase inh: blocks B. subtilis Sfp PPTase activity; Q9F4F7; Biochemical Sfp PPTase activity, qHTS; Potency, µM, for the others: largest response in the series, negative = inhibition, hits mostly inhibitors; actives 3.5% (n = 310,000); AID 1490;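 further: the enzyme is Sfp with the accession as filed and its product quenches rhodamine fluorescence; 0% = enzyme reaction without inhibitor and -100% = no enzyme wells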
#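 Fluorescence-quenching assay: 15 nM Sfp-PPTase preincubated 15 min at room temperature with compound, then 5 uM rhodamine-CoA and 12.5 uM BHQ-2-labelled YbbR peptide added. Fluorescence (ex 525/em 598 nm) read at start and after 30 min; difference gives rate.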
# TDP1 inh: blocks human tyrosyl-DNA phosphodiesterase 1 | Q9NUW8 | recombinant TDP1, AlphaScreen DNA substrate cleavage | Potency, µM (top dose mostly 130 µM), for inactives: at the top dose activity change, negative = inhibition, most hits filed as inhibitors | actives 0.28% (n = 350,000) | AID 485290; further: on the % scale 0 is the no-effect control and ±100 the full control effect; nearly all actives have a fitted effect of over 40% in size
# Target sequence (Q9NUW8 whole entry, looked up): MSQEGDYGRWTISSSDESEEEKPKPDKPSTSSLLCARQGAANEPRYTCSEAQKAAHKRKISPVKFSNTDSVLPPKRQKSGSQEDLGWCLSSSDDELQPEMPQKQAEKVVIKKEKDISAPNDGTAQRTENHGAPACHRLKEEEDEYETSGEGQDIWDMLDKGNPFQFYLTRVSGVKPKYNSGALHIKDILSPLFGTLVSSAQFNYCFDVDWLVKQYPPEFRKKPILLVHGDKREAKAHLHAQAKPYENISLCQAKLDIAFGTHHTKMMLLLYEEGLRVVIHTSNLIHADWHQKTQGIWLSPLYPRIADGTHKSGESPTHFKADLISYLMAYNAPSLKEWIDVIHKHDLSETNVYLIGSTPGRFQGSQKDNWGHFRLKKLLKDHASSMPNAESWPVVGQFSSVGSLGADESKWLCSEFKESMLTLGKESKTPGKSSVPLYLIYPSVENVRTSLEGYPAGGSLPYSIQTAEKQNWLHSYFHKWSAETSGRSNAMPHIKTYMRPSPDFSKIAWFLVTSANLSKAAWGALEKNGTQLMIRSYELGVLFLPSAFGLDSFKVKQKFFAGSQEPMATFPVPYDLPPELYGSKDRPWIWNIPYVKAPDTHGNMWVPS
#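 Compounds were preincubated with Tdp1 (1 nM final) for 15 min at room temperature before substrate (15 nM final) started a 5 min reaction; beads (10 ug/ml final) were then added for 10 min before AlphaScreen detection.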
# JMJD2A Tudor: blocks the human JMJD2A Tudor domain; AID 504339; AlphaScreen JMJD2A-Tudor / H3K4me3 peptide binding; O75164; Potency, µM (top dose mostly 114 µM), for inactives: at the highest dose activity change, negative = inhibition, most hits filed as inhibitors; actives 4.4% (n = 390,000); further: on the % scale 0 is the no-effect control and ±100 the full control effect; nearly all actives have a fitted effect of over 50% in size
# HP1b binding inh: inhibitors of HP1-beta chromodomain binding to methylated histone tails | AlphaScreen HP1-beta / biotin-H3K9me3 peptide binding | P83916 | Potency, µM (doses to about 114 µM), for inactives: at the top dose activity change, negative = inhibition, hits mostly inhibitors | AID 540317 | actives 0.56% (n = 390,000); further: nearly all actives have a fitted effect of over 70% in size
#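 AlphaScreen: HP1-beta (50 nM) preformed 30 min with biotin-H3(1-18)K9me3 peptide (50 nM) in PBS pH 7.4, 0.01% Tween-20. Compound added for 30 min at RT, then streptavidin donor/nickel chelate acceptor beads (10 ug/mL) for 30 min.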
# Numbers without * were called inactive; ? = inconclusive; nt = no result shown; [ ] = dose if it differs, or a comment. The call rests on the fitted dose curve; in most records, active means well fitted curve in the direction sought with a large enough effect; inconclusive means small, poorly fitted or top-dose-only effect, or another doubt; inactive means no such curve, though single readings can be large; an effect the other way counts as inactive or inconclusive. Potency means the concentration at half of the fitted maximal effect.
SMILES,G9a block,BAZ2B inh,Sfp PPTase inh,TDP1 inh,JMJD2A Tudor,HP1b binding inh
CC(=O)OCC(=O)C1(O)CCC2C3CCC4=CC(=O)CCC4(C)C3(F)C(O)CC21C (stereo not given),nt,nt,nt,nt,-8%,21%
Cc1c(Cl)cccc1N1CC(c2nc3ccccc3n2Cc2ccccc2F)CC1=O (stereo not given),-4%[59 µM],-29%,nt,5%,-22%,21%
CC12CCC(C(=O)NNc3ccc([N+](=O)[O-])cc3)(OC1=O)C2(C)C (stereo not given),4%,-3%,14%,4%,1%,33%
O=C(c1cc2cc(F)ccc2[nH]1)N1CCN(c2cccc(Cl)c2)CC1,23%,-17%,10%,nt,-23%,12%
CC1CN(C(=O)CCC(=O)NCc2ccccc2)c2ccccc2S1 (stereo not given),nt,11%,-2%,nt,-8%,36%
COC(=O)Cc1c(C)c2ccc(OCc3nn[nH]n3)cc2oc1=O,?,-35%,-3%,0%,-11%,12%
CCC/C(=N\NC(=O)c1ccc(OC)c(OC)c1)c1ccccc1,79µM*,nt,8%,5%,7%,45%
Cc1cccc(NC2CCCCC2NS(=O)(=O)c2ccccc2)c1 (stereo not given),nt,?,2%,nt,?,6%
Nc1ccc(-n2cc(-c3ccccc3)[nH]c2=S)cc1,7.9µM*,-34%,35µM*,nt,?,-4%
C/C(=N\NC(=O)c1ccc(OC2OCCOC2Oc2ccc(C(=O)N/N=C(\C)c3ccncc3)cc2)cc1)c1ccncc1 (stereo not given),13µM*,-16%,-26%,-1%,-33%,-24%
O=C(/C=C/c1cccs1)Nc1ccc(N2CCOCC2)c(S(=O)(=O)Nc2cc(Cl)ccc2Cl)c1,56µM*,-27%,16%,3%,-20%,4%
c1ccc2c(-c3ccc(OCCN4CCCCC4)cc3)c(-c3ccsc3)sc2c1,nt,nt,nt,8%,40µM*,-7%
CCN1CCN(Cc2ccc(NC(=O)c3ccc(C)c(NC(=O)c4c[nH]c5cc(C(F)(F)F)ccc5c4=O)c3)cc2C(F)(F)F)CC1,?,?,79µM*,-1%,-22%,5%
CCc1nn(CC(=O)NCCCN2CCN(C)CC2)c(=O)c2cc3sc(C)cc3n12,nt,-4%,1%,-1%,-14%,76%
COC(=O)c1cn[nH]c1NC(=S)Nc1ccc(Cl)c(Cl)c1,5%[59 µM],5%,56µM*,2%,-2%,5%
COc1ccc(NC(=O)CSC2=C(C#N)C(c3ccco3)C(C(=O)Nc3nc4ccccc4s3)=C(C)N2)cc1 (stereo not given),nt,nt,nt,nt,-28%,44%
O=C1CC(c2ccco2)CC(O)=C1C=Nc1cc(Cl)ccc1O (stereo not given),?,45µM*,-24%,?,79µM*,?
Clc1ccccc1C1CC(c2ccccc2)=Nc2ccccc2N1 (stereo not given),nt,?,-18%,3%,-4%,19%
CCc1nc2nc(C)cc(Nc3ccc(OC)cc3OC)n2n1,-4%[59 µM],1%,nt,0%[12.3 µM],-1%,18%
CCOC(=O)c1c(NC(=O)COc2c(C)cc(Cl)cc2Cl)sc2c1CCCC2,-38%[59 µM],-6%,nt,-4%[12.3 µM],-5%,24%
COc1cc(NC(=O)C2=C(N3CCOCC3)/C(=C\c3ccc(N(C)C)cc3)CCC2)cc(OC)c1OC,?,40µM*,-20%,7%,28µM*,?
CC(C)c1ccc(CNC(=O)C(=O)Nc2nccs2)cc1,7.1µM*,-5%,-1%,3%,?,11%
CC(C)(C)N1C(=O)[C@H]2[C@@H]3[C@H](O)C=CC(=O)[C@H]3CC[C@H]2C1=O,nt,nt,11%,8%[21 µM],nt,nt
Fc1ccc(-c2ccc(CNCc3ccccn3)o2)cc1,40µM*,50µM*,-2%,nt,50µM*,15%
O=C(N/C(=C\c1ccco1)C(=O)N1CCC(O)CC1)c1ccccc1,?,1%,10%,nt,-10%,10%
